From PubChem BioAssay (Tox21) come the findings set out here.

Inconclusive results are not listed. Unmarked numbers belong to inactive results. The source made the active and inactive calls. Unless noted, calls follow the shape of the dose curve; as a rule, active = well fitted curve in the direction sought with a large enough effect in the repeat runs; inconclusive = weak or mixed curves; inactive = no such curve, though single readings can be large; an effect the other way counts as inactive or inconclusive.

Test [1] is described as follows: qHTS assay to identify small molecule agonists of the constitutive androstane receptor (CAR) signaling pathway - cell viability counter screen (AID 1224836). Also: series mostly up to about 92 µM; nearly all actives have a fitted effect of over 45% in size. An outline of the steps: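 Using CellTiter-Fluor, viability of HepG2 cells harbouring hCAR and CYP2B6-2.2kb was measured following 23 h incubation with a 15-concentration compound series plus PK11195 (0.75 uM final).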
In general terms: Quantitative high-throughput screening tests each substance at several concentrations.

Test [2] in a line: qHTS assay to identify small molecule antagonists of the constitutive androstane receptor (CAR) signaling pathway - cell viability counter screen (AID 1224837). Also: series mostly up to about 92 µM; nearly all actives have a fitted effect of over 45% in size. The method, boiled down: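 CITCO at 50 nM final was added alongside compounds (15 concentrations) to double-stable hCAR/CYP2B6-2.2kb HepG2 cells. Following 23 hr at 37 C, cell viability was quantified by CellTiter-Fluor fluorescence intensity.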

For test [3], the target named is Nuclear receptor subfamily 1 group I member 3 (Homo sapiens) (UniProt Q14994). The test is described as follows: qHTS assay to identify small molecule antagonists of the constitutive androstane receptor (CAR) signaling pathway (AID 1224838). Also: nearly all actives have a fitted effect of over 40% in size. The method, boiled down: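 Inhibition of CITCO-driven (50 nM final) CYP2B6 reporter expression is measured in HepG2 cells stably carrying hCAR. Fifteen compound concentrations are applied for 24 h at 37 C, followed by luciferase luminescence.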
Nuclear receptor subfamily 1 group I member 3 (Homo sapiens), sequence (Q14994 whole entry, looked up): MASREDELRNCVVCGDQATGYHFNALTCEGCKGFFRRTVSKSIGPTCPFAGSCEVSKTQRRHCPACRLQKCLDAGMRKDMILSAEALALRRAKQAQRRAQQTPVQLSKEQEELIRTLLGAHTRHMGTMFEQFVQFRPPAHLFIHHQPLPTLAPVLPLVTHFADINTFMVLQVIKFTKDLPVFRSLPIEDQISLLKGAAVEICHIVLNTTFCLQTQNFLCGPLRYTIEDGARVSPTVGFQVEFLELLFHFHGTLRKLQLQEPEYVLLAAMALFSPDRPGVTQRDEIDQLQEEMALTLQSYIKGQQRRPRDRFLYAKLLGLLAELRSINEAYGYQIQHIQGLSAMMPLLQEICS

For test [4] the target is unchanged. The test is described as follows: qHTS assay to identify small molecule agonists of the constitutive androstane receptor (CAR) signaling pathway (AID 1224839). Also: nearly all actives have a fitted effect of over 15% in size. Also: potency is read from the fitted curve at half-maximal effect. As to activation: series mostly up to about 92 µM. The method, boiled down: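 Double-stable HepG2 cells (hCAR, CYP2B6-2.2kb) seeded 4 h before compound addition. Exposure 24 h with 0.75 uM PK11195 final. Luciferase detected by ONE-Glo.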
Test [5] is described as follows: qHTS assay to identify small molecule antagonists of the estrogen related receptor signaling pathway with the pleiotropic PPARgamma coactivator (PGC) from Tox21 10K library - cell viability counter screen (AID 1224840; active = well fitted cell-killing curve with a large enough effect in the repeat runs, not every such curve was filed as active; also: nearly all actives have a fitted effect of over 40% in size). An outline of the steps: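 Readout: fluorescence intensity from CellTiter-Fluor after 30 min at 37 C/5% CO2. Preceded by 17.5 h treatment of PGC/ERR cells with DMSO-dissolved compounds, added 6 h post-seeding.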

The target in test [6] is Thyrotropin receptor (Homo sapiens) (UniProt P16473). The test can be described thus: qHTS assay to identify small molecule agonists of the thyroid stimulating hormone receptor (TSHR) signaling pathway (AID 1224843; calls by dose curve; also: nearly all actives have a fitted effect of over 45% in size). The method, boiled down: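 Compounds are titrated over 15 concentrations, in triplicate, onto TSHR-HEK293 cells seeded at 800/well. Plates sit 30 min at room temperature before cAMP-d2 and anti-cAMP cryptate are added; signal is read after a further hour.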
Thyrotropin receptor (Homo sapiens), sequence (P16473 whole entry, looked up): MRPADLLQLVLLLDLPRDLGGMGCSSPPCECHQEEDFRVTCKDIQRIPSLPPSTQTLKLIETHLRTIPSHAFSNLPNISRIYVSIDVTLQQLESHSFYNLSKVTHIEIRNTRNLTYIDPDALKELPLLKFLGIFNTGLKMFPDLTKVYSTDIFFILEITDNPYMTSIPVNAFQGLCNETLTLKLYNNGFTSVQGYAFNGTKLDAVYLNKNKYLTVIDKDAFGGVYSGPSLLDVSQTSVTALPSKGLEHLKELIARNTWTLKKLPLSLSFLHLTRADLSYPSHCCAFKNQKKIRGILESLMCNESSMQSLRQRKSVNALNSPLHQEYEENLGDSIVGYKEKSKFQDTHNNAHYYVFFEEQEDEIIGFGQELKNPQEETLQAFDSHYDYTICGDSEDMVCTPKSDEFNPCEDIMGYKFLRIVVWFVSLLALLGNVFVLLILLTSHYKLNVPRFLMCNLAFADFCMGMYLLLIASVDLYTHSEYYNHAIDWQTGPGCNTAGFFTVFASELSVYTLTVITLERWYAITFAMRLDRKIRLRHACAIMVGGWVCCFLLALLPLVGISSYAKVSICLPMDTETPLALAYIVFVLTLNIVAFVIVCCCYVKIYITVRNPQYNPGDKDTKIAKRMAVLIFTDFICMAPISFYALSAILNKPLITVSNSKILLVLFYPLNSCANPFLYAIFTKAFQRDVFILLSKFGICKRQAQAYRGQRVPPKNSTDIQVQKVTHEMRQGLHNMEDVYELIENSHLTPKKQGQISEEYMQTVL

The nature of test [7]: qHTS assay to identify small molecule agonists of the hypoxia (HIF-1) signaling pathway - cell viability counter screen (AID 1224844; calls by dose curve; also: nearly all actives have a fitted effect of over 50% in size). An outline of the steps:
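In this counter screen, HRE-bla ME-180 cell viability after 17 hrs of compound exposure at 37C was read by CellTiter-Glo luminescence, multiplexed with the beta-lactamase reporter measurement.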

A short description of test [8]: qHTS assay to identify small molecule antagonists of the estrogen related receptor signaling pathway with the pleiotropic PPARgamma coactivator (PGC) from Tox21 10K library (AID 1224841; call rule not given here; also: series mostly up to about 92 µM; actives are mostly falling curves and most rising ones were filed inactive; nearly all actives have a fitted effect of over 50% in size). The method, boiled down:
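One-Glo luminescence, measured after half an hour at room temperature, quantified reporter output of PGC/ERR cells. These had been plated at 2,000 per well, incubated 6 h, dosed with compounds in DMSO, then kept 18 h at 37 C.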

Test [9] is described as follows: qHTS assay to identify small molecule agonists of the estrogen related receptor signaling pathway with the pleiotropic PPARgamma coactivator (PGC) from Tox21 10K library (AID 1224842). Also: nearly all actives have a fitted effect of over 15% in size. Also: potency is read from the fitted curve at half-maximal effect. An outline of the steps: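 PGC/ERR reporter cells (NTP line) were seeded 2,000 per well, rested 6 h at 37 C/5% CO2, then pin-dosed with compounds in DMSO for 18 h at 37 C; luciferase read by One-Glo luminescence after 30 min at room temperature.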
% is scaled to controls: 0 for no effect and ±100 for the full control effect.

Take `O=C(c1ccccc1O)c1ccccc1O`: the result in test [1], in test [2] and in test [5] was inactive. For the same compound, the Potency result in [3], in [4], in test [6] and in test [7] was “inactive” in each case.

`CC[N+](C)(CC)CCOC(=O)C1c2ccccc2Oc2ccccc21`: the result in test [2] and in [5] was inactive. For the same compound, the Potency result in test [6] and in test [7] was “inactive” throughout.

Turning to `Cc1ccc(-c2ncc(Cl)cc2-c2ccc(S(C)(=O)=O)cc2)cn1`, the result in test [1], in test [2] and in test [5] was inactive. Moreover, the Potency entry in test [6] and in test [7] was “inactive” throughout.

Take `CCC(C)(CN(C)C)OC(=O)c1ccccc1` (centres undefined): the compound was called inactive in test [1], in [2] and in [5]. For the same compound, in test [7], the Potency entry was “inactive”.

As to `CC(C)c1ccc2ncccc2c1`, the compound was classed as inactive in [2] and in test [5]. The Potency result in test [3], in test [4], in [8], in [9] and in test [7] was “inactive” in each case.

With `COC(=O)Nc1ccc(Cl)c(Cl)c1`, the call in test [2] and in [5] was inactive. The Potency entry in test [3], in test [6] and in [7] was “inactive” throughout. In addition, in test [4], the Potency was 60.8 µM (active).

As for `Cc1ccc(C(=O)Nc2ccc(S(=O)(=O)O)c3cc(S(=O)(=O)O)cc(S(=O)(=O)O)c23)cc1NC(=O)c1cccc(NC(=O)Nc2cccc(C(=O)Nc3cc(C(=O)Nc4ccc(S(=O)(=O)O)c5cc(S(=O)(=O)O)cc(S(=O)(=O)O)c45)ccc3C)c2)c1`, the outcome in [1] and in [2] was inactive. Moreover, the Potency result in [8], in [9], in test [6] and in test [7] was “inactive” in each case.

Take `CC12CCC(C(=O)C1=O)C2(C)C` (centres undefined): the compound was called inactive in test [1] and in [5]. For the same compound, the Potency result in test [7] was “inactive”.

Regarding `C=C(C)C(=O)OCCOCCOCCOCCOC(=O)C(=C)C`, the Potency result in test [3], in test [4], in test [6] and in [7] was “inactive” throughout. Besides, the compound was called inactive in test [5].

As to `C[N+](C)(CCOc1ccccc1)Cc1cccs1`, the result in test [1], in test [2] and in [5] was inactive. The Potency result in [9], in [6] and in test [7] was “inactive” in each case.

`CCOCC(C)O` (centres undefined): the call in test [2] and in [5] was inactive. For the same compound, the Potency result in test [8], in test [9], in test [6] and in test [7] was “inactive” each time.

Take `CC1=NN(c2cc(S(=O)(=O)O)ccc2Cl)C(=O)C1N=Nc1ccccc1` (centres undefined): the Potency result in test [3], in test [4], in test [6] and in [7] was “inactive” throughout.

For `C[N+]1(C)[C@@H]2CC(OC(=O)[C@H](CO)c3ccccc3)C[C@H]1[C@@H]1O[C@@H]12` (some centres undefined), the compound was classed as inactive in test [1] and in test [2]. Moreover, the Potency result in test [6] and in test [7] was “inactive” in each case.

For `Cc1ccc(C(=O)c2ccccc2)cc1`, the result in test [2] was inactive. The Potency entry in test [3] and in test [7] was “inactive” each time.

`CC(CC=O)CC(C)(C)C` (centres undefined): the call in test [1] and in test [5] was inactive. Moreover, the Potency entry in test [3], in test [6] and in [7] was “inactive” throughout.

`O=C1NC(=O)C2CC=CCC12` (centres undefined): the outcome in test [1] and in test [5] was inactive. The Potency result in [3], in [4], in test [6] and in test [7] was “inactive” in each case.

As to `O=C(CO)[C@@H](O)[C@H](O)[C@H](O)CO`, the compound was called inactive in test [1] and in test [5]. The Potency result in test [3], in test [4], in [8], in [6] and in test [7] was “inactive” in each case. Further, the Potency in [9] is 0.0017 µM (active).

Turning to `CCCc1ncc(C[n+]2ccccc2C)c(N)n1`, the result in test [1], in test [2] and in test [5] was inactive. The Potency result in test [7] was “inactive”.

Take `CNCCO`: the outcome in test [1], in test [2] and in test [5] was inactive. The Potency result in test [6] and in [7] was “inactive” throughout.

For the compound `O=C1CCCCCCCCCCCCCCO1`, the call in [1], in test [2] and in test [5] was inactive. Further, in test [7], the Potency entry is “inactive”.

`CCCCc1nc(Cl)c(CO)n1Cc1ccc(-c2ccccc2-c2nn[nH]n2)cc1`: the compound was called inactive in test [2] and in test [5]. The Potency result in [3], in test [4] and in [7] was “inactive” in each case.

Consider `CC1(C)[C@@H]2CC[C@@]1(C)[C@H](O)C2`, for which the call in [2] and in test [5] was inactive. The Potency entry in [6] and in test [7] was “inactive” throughout.

In the case of `Clc1cc(Cl)c(Cl)nc1Cl`, the compound was classed as inactive in test [2] and in test [5]. The Potency entry in test [3], in [8], in [9], in [6] and in test [7] was “inactive” throughout.

As for `CC(C)[C@H]1CC[C@@H](C)CC1=O`, the Potency result in test [6] and in test [7] was “inactive” each time.

Consider `Cc1c(N)c(=O)n(-c2ccccc2)n1C`, for which, in [1], the compound was classed as inactive. Moreover, the Potency entry in test [6] and in test [7] was “inactive” each time.

In the case of `O=S(=O)(O)c1cc(O)c(O)c(S(=O)(=O)O)c1`, the outcome in test [1], in test [2] and in test [5] was inactive. Moreover, the Potency entry in test [3] and in [7] was “inactive” in each case.

`NO`: the result in test [1], in test [2] and in [5] was inactive. Also, the Potency entry in test [6] and in [7] was “inactive” throughout.

In the case of `CCN1CCOCC1`, the result in test [1], in test [2] and in test [5] was inactive. The Potency result in test [3] and in test [7] was “inactive” each time.

In the case of `CCCCCCCCCCCCCCC(=O)O`, the result in test [2] and in test [5] was inactive. In addition, the Potency result in test [3], in [6] and in test [7] was “inactive” throughout.

With `NCCCC[C@H](N[C@@H](CCc1ccccc1)C(=O)O)C(=O)N1CCC[C@H]1C(=O)O`, the compound was called inactive in test [1] and in test [5]. The Potency entry in [3] and in test [7] was “inactive” each time.

`Nc1ccccn1`: the outcome in test [2] and in test [5] was inactive. For the same compound, the Potency result in test [3], in test [4] and in test [7] was “inactive” each time.

For `CCCCN1C=CN(C)C1`, the activity change, negative = cytotoxicity in test [2] is -1.55% [at 19 µM]; in test [7] it was -14.8% [at 15.8 µM]. Further, in test [3], the activity, negative = inhibition is 14.7% [at 19 µM]. The activation was -0.414% [at 19 µM] in [4], 0.537% [at 19 µM] in [9] and 2.47% [at 19 µM] in test [6]. The viability change, negative = cytotoxic in [5] is 1.46% [at 19 µM].

Take `CC(C)CCCO`: the compound was called inactive in [1], in [2] and in test [5]. The Potency result in test [6] and in test [7] was “inactive” in each case.

In the case of `CCCC(C)C(=O)OCC` (centres undefined), the compound was called inactive in [2] and in test [5]. The Potency entry in [3], in test [4], in test [9], in test [6] and in [7] was “inactive” in each case.

Consider `O=C(O)c1cn(C2CC2)c2cc(N3CCNCC3)c(F)cc2c1=O`, for which the compound was classed as inactive in test [1], in [2] and in test [5]. The Potency entry in test [6] and in [7] was “inactive” each time.

Regarding `CC[N+](CC)(CC(=O)Nc1c(C)cccc1C)Cc1ccccc1` (tested in a mixture with another compound), the result in test [1], in test [2] and in test [5] was inactive. Besides, in test [7], the Potency entry was “inactive”.

Regarding `COC(=O)C1=C(C)NC(C)=C(C(=O)OC(C)C)C1c1cccc2nonc12` (centres undefined), the Potency result in [3], in [8], in test [9], in [6] and in test [7] was “inactive” throughout. In test [5], the call was inactive.

In the case of `CCOC(=O)C1=NOC(c2ccccc2)(c2ccccc2)C1`, the compound was called inactive in [2] and in [5]. Besides, the Potency result in [7] was “inactive”.

`CN(C)CCCN(C)CCCN(C)C`: the outcome in test [1], in test [2] and in test [5] was inactive. Further, the Potency result in test [6] and in test [7] was “inactive” throughout.

For the compound `CCO[Si](OCC)(OCC)c1ccccc1`, the outcome in test [1] was inactive. The Potency entry in [8], in [9], in test [6] and in test [7] was “inactive” each time.
